This is a sample that favours compounds with a hit; in the whole collection about 10% have one here.
HEK293 tox – Cytotoxic Profiling in HEK 293 Cell Line of Diverse Libraries Using Quantitative High-Throughput Screening; HEK 293 viability, ATP luminescence (CellTiter-Glo), 48-72 h; Potency, µM (series often up to 115 µM), hits mostly inhibitors; 94,000 tested, 6.6% active; AID 1345083, 2018; note: nearly all actives have a fitted effect of over 60% in size
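Cytotoxicity was scored by loss of ATP-coupled luminescence (CellTiter-Glo) in HEK 293 cells. Compound treatment ran 48 or 72 hr at 37 degree Celsius, 5% CO2, 95% humidity.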
NIH3T3 tox – Cytotoxic Profiling in NIH 3T3 Cell Line of Diverse Libraries Using Quantitative High-Throughput Screening | NIH 3T3 viability, CellTiter-Glo ATP luminescence, 48-72 h | Potency, µM (top dose mostly 96.7 µM), usual class: inhibitors | 94,000 tested, 4.3% active; note: nearly all actives have a fitted effect of over 55% in size
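Cytotoxicity was measured by CellTiter-Glo ATP luminescence after 48 or 72 h compound exposure at 37 °C. Mouse NIH 3T3 fibroblasts were seeded at 400 cells/well and dosed by 23 nL pin transfer.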
hNpr1 antagonist – Natriuretic polypeptide receptor (hNpr1) antagonism - Primary qHTS; Potency, µM (top dose mostly 46.3 µM), usual class: inhibitors; HEK293 hNpr1 GloSensor cGMP, ANP-stimulated luminescence; 76,000 tested, 1.6% active; Atrial natriuretic peptide receptor 1 (Homo sapiens), P16066; AID 1347048, 2019; calls by dose curve; note: nearly all actives have a fitted effect of over 60% in size
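Compound pre-incubated 30 min at room temperature on GloSensor-loaded HEK293 cells stably carrying hNpr1 and the pGS-40F cGMP biosensor. Stimulation uses hNppA at 0.1 nM final; luminescence is taken at baseline and 20 min post-agonist.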
GPT2 inhibitor – Primary qHTS assay for inhibitors of Glutamate pyruvate transaminase 2 (GPT2). Alanine aminotransferase 2 (Homo sapiens), Q8TD30. Recombinant GPT2, coupled pyruvate oxidase/HRP Amplex Red fluorescence. Potency, µM (top dose mostly 57.7 µM), most hits filed as inhibitors. 100,000 tested, 0.25% active. AID 1671188, 2021; note: nearly all actives have a fitted effect of over 60% in size
Target sequence (Q8TD30 whole entry, looked up): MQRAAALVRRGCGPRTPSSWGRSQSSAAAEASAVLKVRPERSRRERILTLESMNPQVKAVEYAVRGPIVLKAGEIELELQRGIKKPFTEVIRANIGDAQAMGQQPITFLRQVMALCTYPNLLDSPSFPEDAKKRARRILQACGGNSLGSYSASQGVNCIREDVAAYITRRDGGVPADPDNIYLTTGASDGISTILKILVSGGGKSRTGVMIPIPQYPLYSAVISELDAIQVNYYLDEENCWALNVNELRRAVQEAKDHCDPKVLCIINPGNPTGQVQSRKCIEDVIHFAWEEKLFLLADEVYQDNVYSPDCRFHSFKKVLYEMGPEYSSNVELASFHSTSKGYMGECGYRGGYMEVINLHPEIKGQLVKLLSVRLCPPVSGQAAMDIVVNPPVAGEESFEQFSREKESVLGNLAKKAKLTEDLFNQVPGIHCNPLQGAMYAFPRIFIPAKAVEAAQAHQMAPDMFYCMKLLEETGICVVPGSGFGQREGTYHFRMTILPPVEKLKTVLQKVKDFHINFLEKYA
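Recombinant GPT2 (10ng/uL) with 250uM a-KG and 2mM L-alanine, 30 min at room temperature, in HEPES pH 7.5 buffer. Pyruvate detected by pyruvate oxidase/HRP/Amplex Red fluorescence after 30 min in the dark; AOA (50uM) as positive control.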
Luciferase inh – Firefly luciferase inhibition profiling of diverse chemical library using quantitative high-throughput screening; Potency, µM (top dose mostly 115 µM), most hits filed as inhibitors; 76,000 tested, 2.5% active; purified P. pyralis luciferase, luminescence, biochemical; note: nearly all actives have a fitted effect of over 65% in size
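FLuc 10nM, D-luciferin 10uM, ATP 10uM, Mg acetate 10mM, Tris acetate pH 7.5, Tween/BSA; cpd qHTS; enzyme added last; CCD luminescence.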
Large screens that a line does not name were inactive; ! = a repeat was not active. Unless noted, calls come from the whole dose curve; as a rule, active = well fitted curve in the direction sought with a large enough effect; inconclusive = small, poorly fitted or top-dose-only effect, or another doubt; inactive = no such curve, though single readings can be large; an effect the other way counts as inactive or inconclusive.

CCc1nc2c(c(-c3ccc(O)cc3)n1)CN(Cc1ccccc1OC)CC2	HEK293 tox 44.7µM, NIH3T3 tox inconclusive
CC(C)(C)CN1CCOC[C@H]1c1ncc(-c2ccc(Cl)cc2)[nH]1	HEK293 tox 79µM, NIH3T3 tox 89µM
O=C(c1ccc(F)c(Cl)c1)N1CCN(c2cc(C(F)(F)F)ncn2)CC1	HEK293 tox inconclusive, NIH3T3 tox inconclusive
COCCNc1nc(-c2c(C)noc2C)cc2cc(CO)oc12	NIH3T3 tox inconclusive
Cc1nn(-c2ccccn2)c(C)c1[C@@H]1C=C[C@@H](NC(=O)CCC(=O)O)C1	none
O=C1NC2(CCN(C(=O)Cc3ccccc3)C2)OCc2ccccc21 (stereo not given)	HEK293 tox 100µM
COCC(=O)Nc1ccc2c(c1)CN(CCc1ccccc1)C(=O)C(C)O2 (stereo not given)	HEK293 tox inconclusive, NIH3T3 tox inconclusive
COc1ccc(-c2cc(N3CCCC(NC(=O)c4cccn4C)C3)n[nH]2)cc1 (stereo not given)	HEK293 tox inconclusive, NIH3T3 tox inconclusive, Luciferase inh 35µM
O=C(CC1CCCCN(Cc2ccccc2)C1=O)NCc1ccc(F)cc1 (stereo not given)	HEK293 tox inconclusive, NIH3T3 tox inconclusive
COc1ccc(NC(=O)CN2C(=O)COc3ccc(C(=O)COc4cccc(F)c4)cc32)cc1	NIH3T3 tox 40µM
Cc1ccc(Cn2ccn3nc(-c4ccccc4)c(CO)c3c2=O)cc1	HEK293 tox inconclusive, NIH3T3 tox inconclusive, hNpr1 antagonist inconclusive, Luciferase inh inconclusive
COc1ccc(CN2Cc3cc(NC(=O)Cc4ccc(F)cc4)ccc3OC(C)C2=O)cc1 (stereo not given)	HEK293 tox 39.8µM, NIH3T3 tox inconclusive
CCC1Oc2ccc(NC(=O)Cc3ccc(OC)cc3)cc2CN(Cc2ccc3c(c2)OCO3)C1=O (stereo not given)	HEK293 tox 22µM, NIH3T3 tox inconclusive
Cc1noc(-c2cn(C3CCCN(C(=O)c4cccc5[nH]ccc45)C3)nn2)n1 (stereo not given)	HEK293 tox inconclusive, Luciferase inh inconclusive
O=C(NC1CCCN(c2cc(-c3ccccc3)[nH]n2)C1)c1ccc(C(F)(F)F)cc1 (stereo not given)	HEK293 tox inconclusive, NIH3T3 tox inconclusive
COc1ccc(Cl)cc1C(=O)N1CCN(c2cc(-c3cccs3)[nH]n2)CC1	HEK293 tox inconclusive, NIH3T3 tox inconclusive, hNpr1 antagonist inconclusive
CC(C)CCN1CCC2(CC1)CC(=O)N(c1ccccc1)c1ccccc1O2	HEK293 tox 45µM, NIH3T3 tox inconclusive, hNpr1 antagonist inconclusive
O=C(NC1C=CS(=O)(=O)C1)c1ccc2nc(-c3ccc(F)cc3)cn2c1 (stereo not given)	HEK293 tox 45µM, NIH3T3 tox inconclusive, Luciferase inh 40µM
COc1ccc(Cl)cc1C(=O)NC1CCN(c2cc(-c3cccs3)[nH]n2)CC1	HEK293 tox inconclusive, NIH3T3 tox 7.9µM
O=C(Nc1ccc2c(c1)OCCO2)N1CCC(Cc2noc(C3CCOCC3)n2)C1 (stereo not given)	Luciferase inh 17.8µM
CN1C(=O)c2cccn2CC1CNC(=O)COc1ccccc1 (stereo not given)	none
Cc1nn(-c2ccc(C(F)(F)F)cc2)c(C)c1[C@@H]1C=C[C@@H](NC(=O)CC(C)(C)CC(=O)O)C1	NIH3T3 tox inconclusive
CC(=O)Nc1ccccc1-c1cn(C)c(=O)n2cc(COc3ccc(Cl)cc3)nc12	HEK293 tox inconclusive, NIH3T3 tox 100µM
O=C(NC1CCCc2c1[nH]c1c(Cl)cccc21)c1ccncc1 (stereo not given)	none
O=C(c1ccc(F)cc1F)N1CCC(Cc2nc(-c3cnccn3)no2)CC1	none
Cc1ccc(CNC(=O)c2ccc(N3CC4CC(C3)[C@H]3CCCC(=O)N3C4)nc2)o1 (stereo not given in full)	none
CCC[C@@H]1CN(Cc2cc(OC)c(SC)cc2OC)C[C@H]1NC(C)=O	HEK293 tox inconclusive
Cc1ccncc1C(=O)N1CC(N(C)Cc2cccnc2)C1	Luciferase inh 35µM
Cc1noc2c(NCCN(C)C)cc(-c3ccccn3)nc12	HEK293 tox 79µM, NIH3T3 tox inconclusive
CC(C)(C)CN1CCOC[C@H]1c1ncc(-c2ccc(S(C)(=O)=O)cc2)[nH]1	none
COCCN(Cc1ccsc1)Cc1cn[nH]c1-c1ccc(F)cc1	HEK293 tox 89µM
COc1ccc(-c2nc(C(C)C)nc3c2CCN(C(=O)c2cccc(Cl)c2)CC3)cc1	HEK293 tox inconclusive, NIH3T3 tox 45µM
CN1c2cc(C(=O)Nc3ccc(C#N)cc3)ccc2C(=O)N2CCCCC21 (stereo not given)	HEK293 tox inconclusive, NIH3T3 tox 35µM
O=C(C1CCCCC1)N1CCC2(CC1)CC(Cc1nc(-c3cnccn3)no1)CCO2 (stereo not given)	none (no result: hNpr1 antagonist, Luciferase inh)
COc1ccnc(-c2nnc3ccc(N(C)CCN(C)C)nn23)c1	NIH3T3 tox 100µM
COCCOc1ccc2c(n1)CCN(C(=O)c1ccc(OC)cc1)C2	none
COC(=O)c1cccc(NC(=S)N[C@H]2CO[C@H]3[C@@H]2OC[C@@H]3n2nnnc2Oc2ccc3c(c2)OCO3)c1	HEK293 tox inconclusive, NIH3T3 tox inconclusive
Cc1nc(N2CCC(NC(=O)c3nn(C)c4ccccc34)CC2)cc(C(F)(F)F)n1	HEK293 tox 45µM, NIH3T3 tox inconclusive, hNpr1 antagonist inconclusive
COc1ccc(-c2cc(N3CCC(NC(=O)c4ccc(OC)c(F)c4)CC3)n[nH]2)cc1	none
CC(C)NC(=O)c1cc(-c2ccccc2C(F)(F)F)nc2c1cnn2C	NIH3T3 tox inconclusive (no result: hNpr1 antagonist, GPT2 inhibitor, Luciferase inh)
O=C(NCc1ccc(C(F)(F)F)cc1)C1CCCN(Cc2cccc(-c3ccsc3)c2)C1 (stereo not given)	HEK293 tox inconclusive, NIH3T3 tox 35µM (no result: hNpr1 antagonist, GPT2 inhibitor, Luciferase inh)
Cn1ncc2c(C(=O)NCc3cccnc3)cc(-c3ccc(Cl)nc3)nc21	HEK293 tox inconclusive, NIH3T3 tox 22µM (no result: hNpr1 antagonist, Luciferase inh)
Cc1noc(C)c1CC(=O)NC1CCCc2c1[nH]c1ccc(F)cc21 (stereo not given)	HEK293 tox inconclusive, NIH3T3 tox inconclusive
Cc1ccc2c(n1)O[C@@H](COCc1ccccc1)CN(Cc1ccc3c(c1)OCO3)C2=O	HEK293 tox inconclusive, NIH3T3 tox 13µM (no result: hNpr1 antagonist, Luciferase inh)

Source: PubChem (National Center for Advancing Translational Sciences (NCATS))
